± gives the standard deviation of the averaged measurements.

This assay concerns IL-6-GFP PC-9. Put plainly: cell viability (CCK-8 OD) relative to DMSO control (fraction of control); higher = more viable cells. The note with it: compound concentration: 10 uM; treatment time: 48 h. Summed up:
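PC-9 and PC-9GR lung cancer cells overexpressing IL-6-GFP from a lentiviral construct were plated at 3000 cells/well in 96-well plates. Each compound from a purchased 510-compound library was added at a final 10 μM for 48 h, with a parallel plate set used for GFP imaging. Viability was measured by CCK-8 absorbance and expressed as each well's optical density divided by the vehicle (DMSO) control well, from two independent replicates.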
`COc1c(-c2ccc3cc(NS(C)(=O)=O)ccc3c2)cc(-n2ccc(=O)[nH]c2=O)cc1C(C)(C)C` [Dasabuvir(ABT-333)] came in with a cell viability of 0.9253 ± 0.0086.
In turn, `CN(N=O)C(=O)NC1C(O)OC(CO)C(O)C1O` (centres undefined) [Streptozotocin (STZ)] displayed a cell viability of 0.636 ± 0.052.
Regarding `Cc1ccc(C(=O)c2ccc(CC(=O)O)n2C)cc1` [Tolmetin], the cell viability turned out to be 1.29 ± 0.02.
Molecule `COC1OC2OC3(C)CCC4C(C)CCC(C1C)C24OO3` (centres undefined) [Artemether] had a cell viability of 1.29 ± 0.052.
For `CC(CCC(=O)[O-])C1CCC2C3C(O)CC4CC(O)CCC4(C)C3CC(O)C12C.[Na+]` (centres undefined) [Sodium cholate] the value was 0.997 ± 0.067; for `Cc1cc(C(C)(C)C)cc(C)c1CC1=NCCN1` [Xylometazoline], 1.08 ± 0.14.
As for `CCOc1ccc(NC(C)=O)cc1` [Phenacetin], the figure is 1.09 ± 0.054; as for `C=CC(=O)Nc1cccc(Oc2nc(Nc3ccc(N4CCN(C)CC4)cc3)nc3ccsc23)c1`, 0.465 ± 0.07; as for `CC(N)c1ccc(C(=O)Nc2ccnc3[nH]ccc23)cc1.Cl.Cl` (centres undefined), 0.74 ± 0.23.

(Values after the supplement of paper PMC8866396.)
